Experimental data taken from ChEMBL document CHEMBL1157539, “Thousands of chemical starting points for antimalarial lead identification” (Nature, 2010).

System: Plasmodium falciparum
Assay: GSK_TCMDC: Inhibition of Plasmodium falciparum 3D7 in whole red blood cells, using parasite LDH activity as an index of growth. Test compounds present at 2uM
Format: functional

Compound | Inhibition [%]
COc1ccc(/N=[N+](\[O-])c2ccccc2/[N+]([O-])=N/c2ccc(OC)cc2)cc1 | 84
CCCCCCNC(=O)C1Cc2c([nH]c3ccc(C)cc23)C2(CCN(Cc3ccccc3)CC2)N1 (centres undefined) | 84
COc1ccc2ncc(OC)c(CCN3CC[C@@H](NCc4ccc5c(n4)NC(=O)CS5)[C@H](O)C3)c2n1 | 94
Cc1cccc2nc(-c3ccc(-c4ccc(NC(=O)c5cncn5C)cc4)s3)[nH]c12 | 100
CN1CCN(c2ccnc3ccc(NC(=O)Nc4cccc5c(-c6ccncc6)cccc45)cc23)CC1 | 100
COc1ccc(Nc2nccc(N3CCC(NC(=O)c4cccc(NC(C)=O)c4)C3)n2)cc1 (centres undefined) | 92
Nn1c(=O)oc2ccc(Cl)cc2c1=O | 97
CC(=O)Nc1ccc(CN(Cc2ccc(F)cc2)Cc2ccc3c(c2)OCO3)cc1 | 91
NCCNc1ccnc2cc(Cl)ccc12 | 100
Cc1ccc(C)c(NC(=O)Nc2ccc(C)c(-c3ccc(C(=O)Nc4ccncc4)cc3)c2)c1 | 98
COc1ccc(Nc2ncc3c(-c4cccc(NC(=O)Cc5cccc(F)c5)c4)c[nH]c3n2)cc1OC | 100
Cc1ccc(NC(=O)NC2CCN(c3ccnc4cc(Cl)ccc34)CC2)cc1.O=C(O)C(F)(F)F | 100
CC(C)C[C@H](NC(=O)c1cc2ccccc2s1)C(=O)N[C@H]1CCN(Cc2ccc(I)c(OC3CCN(C)C3)c2)C1.O=C(O)C(F)(F)F (some centres undefined) | 100
COc1cc(F)c2ncc(Cl)c(CCN3CCC(NCc4ccc5c(n4)NC(=O)CS5)CC3)c2c1.Cl | 99
